# PubChem BioAssay (NCATS)
# Records with an inconclusive call do not appear. The source made the active and inactive calls. Unless noted, calls follow the shape of the full dose curve.
# Key:
# [1] = Dual reporter qHTS for antagonist of Pregnane X Receptor (hPXR) against the NCATS DSHEA and TCM libraries: Fluorescence Readout (AID 1920061; active = well fitted curve in the direction sought with a large enough effect; an effect the other way counts as inactive or inconclusive; also: 0% is about no effect)
# Procedure, shortened: (§1)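 Antagonist mode: rifampicin 2 uM final co-added with compounds to hPXR-LucHepG2 cells for 24 h at 37C. Viability by CellTiter-Fluor, Ex/Em 405/540 nm, 1 h; reporter by ONE-Glo luminescence.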
# [2] = qHTS profiling for inhibitors of Plasmodium falciparum proliferation (AID 504749; active = well fitted curve in the direction sought with a large enough effect; an effect the other way counts as inactive or inconclusive;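 also: 0% = DMSO vehicle and full inhibition = artemisinin control; nearly all actives have a fitted effect of over 60% in size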); conditions: P. falciparum in erythrocytes, SYBR Green DNA, 72 h; series mostly up to 28.7 µM
# Procedure, shortened: (§2)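 Fluorescence of SYBR Green-bound parasite DNA, read at 485/535 nm, served as the growth measure. Infected erythrocytes were cultured with compound 72 h; artemisinin (0.29 uM) and DMSO wells defined the normalization range.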
# 3D7 = assay: as above; conditions: P. falciparum in erythrocytes, SYBR Green DNA, 72 h; series mostly up to 28.7 µM
# Procedure, shortened: as §2
# 7G8 = assay: as above; conditions: P. falciparum in erythrocytes, SYBR Green DNA, 72 h; series mostly up to 28.7 µM
# Procedure, shortened: as §2
# AA1029 = assay: as above; conditions: P. falciparum in erythrocytes, SYBR Green DNA, 72 h; series mostly up to 28.7 µM
# Procedure, shortened: as §2
# AS120 = assay: as above; conditions: P. falciparum in erythrocytes, SYBR Green DNA, 72 h; series mostly up to 28.7 µM
# Procedure, shortened: as §2
# ATS95 = assay: as above; conditions: P. falciparum in erythrocytes, SYBR Green DNA, 72 h; series mostly up to 28.7 µM
# Procedure, shortened: as §2
# [3] = qHTS drug screen for cell cycle checkpoint inhibitors in PARPi-resistant BRCA-mutant ovarian cancer cell lines. (AID 1963452); conditions: PEO1/OlaR viability, CellTiter-Glo luminescence, 96 h, stronger effect = lower value
# Procedure, shortened: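 PEO1, PEO4 and PEO1/OlaR ovarian cancer cells, 600 per well, exposed 96 h at 37C to a dilution series. Viability read by CellTiter-Glo luminescence, normalized to DMSO and empty wells; activity summarized as Z-AUC.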
# ATS189 = assay: qHTS profiling for inhibitors of Plasmodium falciparum proliferation (AID 504749);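 also: 0% = DMSO vehicle and full inhibition = artemisinin control; nearly all actives have a fitted effect of over 60% in size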; conditions: P. falciparum in erythrocytes, SYBR Green DNA, 72 h; series mostly up to 28.7 µM
# Procedure, shortened: as §2
# [4] = target: Nuclear receptor subfamily 1 group I member 2 (Homo sapiens) (UniProt O75469); assay: Dual reporter qHTS for antagonist of Pregnane X Receptor (hPXR) against the NCATS DSHEA and TCM libraries: Luminescence Readout (AID 1920060; active = well fitted curve in the direction sought with a large enough effect; an effect the other way counts as inactive or inconclusive;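 also: HepG2 cells carrying hPXR luciferase reporter stimulated with rifampicin at 2 µM; 0% is about no effect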)
# Procedure, shortened: as §1
# [5] = measured here: PEO1 parental Z-AUC
# Sequence of Nuclear receptor subfamily 1 group I member 2 (Homo sapiens) (O75469 whole entry, looked up): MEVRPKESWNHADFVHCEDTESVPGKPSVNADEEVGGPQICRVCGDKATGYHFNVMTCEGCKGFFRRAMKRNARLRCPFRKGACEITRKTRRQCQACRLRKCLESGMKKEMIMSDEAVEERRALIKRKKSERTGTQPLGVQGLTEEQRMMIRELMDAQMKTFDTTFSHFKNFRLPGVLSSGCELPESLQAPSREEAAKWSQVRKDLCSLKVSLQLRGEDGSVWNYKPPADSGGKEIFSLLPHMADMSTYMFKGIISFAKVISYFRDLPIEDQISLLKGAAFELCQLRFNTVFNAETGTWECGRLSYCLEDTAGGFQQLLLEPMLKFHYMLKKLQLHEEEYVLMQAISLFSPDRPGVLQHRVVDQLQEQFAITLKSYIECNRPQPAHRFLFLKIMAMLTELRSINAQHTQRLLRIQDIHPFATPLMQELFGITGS
compound,measurement,setting,value
O=C(OCC1=C[C@@H](O)[C@@H]2C=CO[C@@H](O[C@@H]3O[C@H](CO)[C@@H](O)[C@H](O)[C@H]3O)[C@H]12)c1ccc(O)cc1,outcome,[1],inactive
CCc1cccc2c3c([nH]c12)[C@@](CC)(CC(=O)O)OCC3,outcome,[2],inactive
same,outcome,3D7,inactive
same,outcome,7G8,inactive
same,outcome,AA1029,inactive
same,outcome,AS120,inactive
same,outcome,ATS95,inactive
Cc1c(F)cc(C(=O)NC2CC2)cc1-c1ccc(C(=O)NCC(C)(C)C)cn1,Z-AUC,[3],0.819 (inactive)
same,Z-AUC,[3]; [5],0.354
same,Z-AUC,[3]; measured here: PEO4 Z-AUC,0.681
N#CN1CCC[C@@H](n2nc(-c3ccc(Oc4ccc(F)cc4F)cc3)c(C(N)=O)c2N)C1,Z-AUC,[3],-0.296 (inactive)
same,Z-AUC,[3]; [5],0.0658
same,Z-AUC,[3]; measured here: PEO4 Z-AUC,0.537
Nc1ncnc2c1c(COc1cccc(Cl)c1)nn2C1CCOCC1,Z-AUC,[3],-1.18 (inactive)
same,Z-AUC,[3]; [5],-0.772
same,Z-AUC,[3]; measured here: PEO4 Z-AUC,-0.767
CCC(CC)CC1(C(=O)Nc2ccccc2SC(=O)C(C)C)CCCCC1,Z-AUC,[3],-0.732 (inactive)
same,Z-AUC,[3]; [5],-0.887
same,Z-AUC,[3]; measured here: PEO4 Z-AUC,-0.923
CNc1nc(C)nc(N[C@H]2CCC[C@@H](C(=O)NCc3ccc(C#N)cc3C(F)(F)F)C2)n1,Z-AUC,[3],-0.0725 (inactive)
same,Z-AUC,[3]; [5],0.695
same,Z-AUC,[3]; measured here: PEO4 Z-AUC,1.22
COc1ccc2[nH]c(S(=O)Cc3ncc(C)c(OC)c3C)nc2c1 (stereo not drawn),Z-AUC,[3],0.929 (inactive)
same,Z-AUC,[3]; [5],1.11
same,Z-AUC,[3]; measured here: PEO4 Z-AUC,1.24
O=C(/C=C/C=C/c1ccc2c(c1)OCO2)N1CCCCC1,Z-AUC,[3],1.54 (inactive)
same,Z-AUC,[3]; [5],1.2
same,Z-AUC,[3]; measured here: PEO4 Z-AUC,2.18
C=C1C[C@@]2(O)O[C@@]3(C[C@H]2C(C)C)[C@@H](C)CC[C@@H]13,Z-AUC,[3],-0.318 (inactive)
same,Z-AUC,[3]; [5],-0.38
same,Z-AUC,[3]; measured here: PEO4 Z-AUC,-0.147
CC(C)N(CCCNC(=O)Nc1ccc(C(C)(C)C)cc1)C[C@H]1O[C@@H](n2ccc3c(N)ncnc32)[C@H](O)[C@@H]1O,Z-AUC,[3],-0.352 (inactive)
same,Z-AUC,[3]; [5],-0.286
same,Z-AUC,[3]; measured here: PEO4 Z-AUC,-0.377
Cc1cccc(-c2nn3c(c2-c2ccnc4ccc(C(N)=O)cc24)CCC3)n1,Z-AUC,[3],1.11 (inactive)
same,Z-AUC,[3]; [5],0.368
same,Z-AUC,[3]; measured here: PEO4 Z-AUC,0.508
Cc1noc2c1-c1ccccc1C(c1ccc(Cl)cc1)=N[C@H]2CC(N)=O,Z-AUC,[3],-0.193 (inactive)
same,Z-AUC,[3]; [5],-0.00939
same,Z-AUC,[3]; measured here: PEO4 Z-AUC,-0.463
Cc1ncc(Cl)cc1NCc1ccc(C(=O)NC(CC2CCCC2)C(=O)NC2CC2)s1 (stereo not drawn),Z-AUC,[3],-0.347 (inactive)
same,Z-AUC,[3]; [5],-0.204
same,Z-AUC,[3]; measured here: PEO4 Z-AUC,0.18
Cc1nc(-c2cccnc2)sc1C(=O)Nc1ccccc1-c1cn2c(CN3CCOCC3)csc2n1,Z-AUC,[3],0.405 (inactive)
same,Z-AUC,[3]; [5],-0.0743
same,Z-AUC,[3]; measured here: PEO4 Z-AUC,0.19
Cc1ncc(NC(=O)c2ccc(CN3CCN(C)CC3)c(C(F)(F)F)c2)cc1Nc1nccc(-c2cccnc2)n1,Z-AUC,[3],0.889 (inactive)
same,Z-AUC,[3]; [5],-0.0515
same,Z-AUC,[3]; measured here: PEO4 Z-AUC,-0.0456
Cn1cc(-c2c[nH]c3ncnc(N4CCOCC4)c23)cn1,Z-AUC,[3],1.31 (inactive)
same,Z-AUC,[3]; [5],1.65
same,Z-AUC,[3]; measured here: PEO4 Z-AUC,1.56
O=C1NC(=O)/C(=C/c2cccc(C(F)(F)F)c2)S1,Z-AUC,[3],0.536 (inactive)
same,Z-AUC,[3]; [5],0.151
same,Z-AUC,[3]; measured here: PEO4 Z-AUC,0.0196
CCCCOc1nc(N)c2c(n1)N(Cc1cccc(CN3CCCC3)c1)CC(=O)N2,Z-AUC,[3],-0.393 (inactive)
same,Z-AUC,[3]; [5],-0.969
same,Z-AUC,[3]; measured here: PEO4 Z-AUC,-0.664
Cc1ccccc1-n1nc(-c2c(-c3ccc(F)cc3)nn3c2NC[C@@H](CO)C3)ccc1=O,Z-AUC,[3],0.0215 (inactive)
same,Z-AUC,[3]; [5],0.2
same,Z-AUC,[3]; measured here: PEO4 Z-AUC,0.209
N#Cc1cccc(-c2c[nH]c3ncnc(N4CCOCC4)c23)c1,Z-AUC,[3],0.0885 (inactive)
same,Z-AUC,[3]; [5],0.762
same,Z-AUC,[3]; measured here: PEO4 Z-AUC,0.859
O=C(O)CC1CCC(c2ccc(-c3ccc(Nc4ccc(C(F)(F)F)nc4)cn3)cc2)CC1 (stereo not drawn),Z-AUC,[3],-0.639 (inactive)
same,Z-AUC,[3]; [5],-0.457
same,Z-AUC,[3]; measured here: PEO4 Z-AUC,-0.671
C[C@@H]1O[C@@H](O[C@@H]2\C=C/C=C\C=C/C=C\C[C@H](C)OC(=O)/C=C\[C@H]3O[C@@H]3C[C@H](O)C[C@]3(O)C[C@@H](O)[C@@H](C(=O)O)[C@H](C2)O3)[C@H](O)[C@H](N)[C@@H]1O,Z-AUC,[3],1.98 (inactive)
same,Z-AUC,[3]; [5],1.57
same,Z-AUC,[3]; measured here: PEO4 Z-AUC,1.97
COCCCc1sc(-c2ccccc2)nc1C(=O)Nc1ccccc1-c1nc2cc(CN3CCCC3)cnc2s1,Z-AUC,[3],0.0751 (inactive)
same,Z-AUC,[3]; [5],-0.146
same,Z-AUC,[3]; measured here: PEO4 Z-AUC,0.43
CCOC(=O)C(CCc1ccccc1)NC(C)C(=O)N1Cc2ccccc2CC1C(=O)O (stereo not drawn),outcome,[2],inactive
same,outcome,3D7,inactive
same,outcome,7G8,inactive
same,outcome,AA1029,inactive
same,outcome,AS120,inactive
same,outcome,ATS189,inactive
same,outcome,ATS95,inactive
CC(=O)O[C@@H]1C[C@@H](C)[C@](O)(CCC2=CC(=O)OC2)[C@@]2(C)CCCC(C)(C)C12 (stereo partly drawn),outcome,[4],inactive
same,outcome,[1],inactive
CC(C)[C@](O)(c1ccc2cc(OC(F)F)c(OC(F)F)cc2c1)c1cn[nH]n1,Z-AUC,[3],-0.262 (inactive)
same,Z-AUC,[3]; [5],-0.434
same,Z-AUC,[3]; measured here: PEO4 Z-AUC,-0.604
Nc1ncnc2c1C(=O)N(c1ccc(C3CCC(CC(=O)O)CC3)cc1)CCO2 (stereo not drawn),Z-AUC,[3],0.276 (inactive)
same,Z-AUC,[3]; [5],0.0726
same,Z-AUC,[3]; measured here: PEO4 Z-AUC,0.138
